Results from the supplement of paper PMC13380429.

System: Vero E6 infected with SARS-CoV-2
Experiment: inhibition of SARS-CoV-2 cytopathic effect; higher = more antiviral protection, active = above 15
Conditions: 48 h

| SMILES | inhibition of SARS-CoV-2 cytopathic effect (1 nM) | inhibition of SARS-CoV-2 cytopathic effect (8.33 nM) | inhibition of SARS-CoV-2 cytopathic effect (100 nM) | inhibition of SARS-CoV-2 cytopathic effect (833.33 nM) | inhibition of SARS-CoV-2 cytopathic effect (10000 nM) |
| --- | --- | --- | --- | --- | --- |
| C[C@@H](Oc1ccc(Cl)cc1)c1ccnc2ncnn12 | -0.64% (inactive) | 0.02% (inactive) | -0.48% (inactive) | -2.21% (inactive) | -3.4% (inactive) |
| CC(C)Oc1ccc(-c2nc(-c3cccc4c3CC[C@@H]4NCCO)no2)cc1C#N [ozanimod] | -1.23% (inactive) | -0.27% (inactive) | 2.87% (inactive) | 0.63% (inactive) | 59.2% (active) |
| O=C1C(=C(O)/C=C/c2ccc(O)cc2)C(=O)[C@@](O)([C@@H]2O[C@H](CO)[C@@H](O)[C@H](O)[C@H]2O)C(=O)[C@H]1[C@@H]1O[C@H](CO)[C@@H](O)[C@H](O)[C@H]1O | 0.73% (inactive) | -1.02% (inactive) | -0.24% (inactive) | -0.74% (inactive) | -2.44% (inactive) |
| CN1CC(=O)NC1=N [creatinine] | 1.26% (inactive) | 1.05% (inactive) | -2.37% (inactive) | 1.18% (inactive) | -1.05% (inactive) |
| CCC(Cc1c(I)cc(I)c(N)c1I)C(=O)O (stereo not given) [iopanic-acid] | 2.78% (inactive) | 2.89% (inactive) | 1.6% (inactive) | 0.47% (inactive) | 2.12% (inactive) |
| C[C@]12CC[C@H](O)C[C@H]1CC[C@@H]1[C@@H]2C[C@@H](O)[C@]2(C)[C@@H](C3=CC(=O)OC3)CC[C@]12O [digoxigenin] | -0.69% (inactive) | -0.54% (inactive) | -6.58% (inactive) | -10.3% (inactive) | -14.1% (inactive) |
| CN(C)CCC=C1c2ccccc2CCc2ccccc21 [amitriptyline] | -2.51% (inactive) | -0.51% (inactive) | 5.58% (inactive) | 1.84% (inactive) | -2.45% (inactive) |
| CCc1nc(C(N)=O)c(Nc2ccc(N3CCC(N4CCN(C)CC4)CC3)c(OC)c2)nc1NC1CCOCC1 [gilteritinib] | 0.28% (inactive) | 0.02% (inactive) | -2.49% (inactive) | -0.11% (inactive) | 10.3% (inactive) |
| COc1ccc(C(=O)NCc2cccnc2)cc1C(=O)NCc1cccnc1 [picotamide] | -0.44% (inactive) | 2.62% (inactive) | 0.96% (inactive) | 0.22% (inactive) | -1.62% (inactive) |
| CN(CCOc1ccc(-c2ccc3c(c2)OCO3)cc1C(C)(C)C)CC(=O)O | 1.26% (inactive) | -3.67% (inactive) | -6.89% (inactive) | -0.1% (inactive) | -1.31% (inactive) |
| CC(C)NCC(O)COc1cccc2ccccc12 (stereo not given) [propranolol] | 0.19% (inactive) | 1.94% (inactive) | -0.637% (inactive) | -0.01% (inactive) | -2.77% (inactive) |
| O=c1ccc2cc(O[C@@H]3O[C@H](CO)[C@@H](O)[C@H](O)[C@H]3O)c(O)cc2o1 [esculin] | -1.01% (inactive) | -0.49% (inactive) | -1.32% (inactive) | -1.49% (inactive) | -0.95% (inactive) |
| CNC(=O)c1ccc2c(c1)S(=O)(=O)c1ccccc1C2=O | 0.15% (inactive) | 0.66% (inactive) | 1.63% (inactive) | -1.32% (inactive) | -0.42% (inactive) |
| CCn1c(-c2nonc2N)nc2cncc(C(=O)N3CC[C@H](N)C3)c21 | 0.81% (inactive) | 3.31% (inactive) | 2.3% (inactive) | -3.28% (inactive) | -2.39% (inactive) |
| C[C@@H]1CC[C@@]2(OC1)O[C@H]1C[C@H]3[C@@H]4CC=C5C[C@@H](O)CC[C@]5(C)[C@H]4CC[C@]3(C)[C@H]1[C@@H]2C [diosgenin] | -0.61% (inactive) | -0.09% (inactive) | 0.12% (inactive) | -2.38% (inactive) | -1.29% (inactive) |
| C#CCOC(=O)C1=CCCN(C)C1 [arecaidine-propargyl-ester] | -3.75% (inactive) | 0.55% (inactive) | -0.74% (inactive) | -1.69% (inactive) | 2.67% (inactive) |
| CCNC(=O)[C@@H]1CCCN1C(=O)[C@H](CCCNC(=N)N)NC(=O)[C@H](CC(C)C)NC(=O)[C@@H](CC(C)C)NC(=O)[C@H](Cc1ccc(O)cc1)NC(=O)[C@H](CO)NC(=O)[C@H](Cc1c[nH]c2ccccc12)NC(=O)[C@H](Cc1c[nH]cn1)NC(=O)[C@@H]1CCC(=O)N1 [leuprolide] | -3.75% (inactive) | 3.77% (inactive) | 3.45% (inactive) | 0.4% (inactive) | -1.48% (inactive) |
| CC1CCC(NC(=O)N(CCCl)N=O)CC1 (stereo not given) [semustine] | 1.43% (inactive) | 1.15% (inactive) | -3.63% (inactive) | -1.54% (inactive) | 0.45% (inactive) |
| CC[C@H]1CN2CC[C@H]1C[C@@H]2[C@@H](O)c1ccnc2ccc(OC)cc12 [hydroquinidine] | 2.34% (inactive) | 3.2% (inactive) | 0.81% (inactive) | 2.84% (inactive) | 1.57% (inactive) |

| SMILES | inhibition of SARS-CoV-2 cytopathic effect (1 nM) | inhibition of SARS-CoV-2 cytopathic effect (8.33 nM) | inhibition of SARS-CoV-2 cytopathic effect (100 nM) | inhibition of SARS-CoV-2 cytopathic effect (833.33 nM) | inhibition of SARS-CoV-2 cytopathic effect (10000 nM) |
| --- | --- | --- | --- | --- | --- |
| O=C(O)CC(S)C(=O)O (stereo not given) [mercaptosuccinic-acid] | 0.69% (inactive) | 3.36% (inactive) | 4.14% (inactive) | 3.72% (inactive) | -0.09% (inactive) |
| C=C1C[C@]23C[C@@]1(O)CC[C@H]2[C@@]12C=C[C@H](O)[C@@](C)(C(=O)O1)[C@H]2[C@@H]3C(=O)O | 0.13% (inactive) | 0.82% (inactive) | 1.4% (inactive) | 2.17% (inactive) | -0.14% (inactive) |
| CC(O)(P(=O)(O)O)P(=O)(O)O [etidronic-acid] | 0.67% (inactive) | -1.84% (inactive) | -1.2% (inactive) | 0.77% (inactive) | 0.13% (inactive) |
| O=C(c1ccc(F)cc1)N1CCC[C@H](c2nc(-c3ccc(F)cc3)no2)C1 | -1.67% (inactive) | -0.59% (inactive) | -0.85% (inactive) | 0.74% (inactive) | 2.44% (inactive) |
| Nc1ccncc1N [amifampridine] | -1.81% (inactive) | -1.46% (inactive) | -2.67% (inactive) | -3.34% (inactive) | -5.61% (inactive) |
| Nc1ccc2ncnc(NCCc3ccc(Oc4ccccc4)cc3)c2c1 | -1.24% (inactive) | 1.54% (inactive) | -1.53% (inactive) | 0.25% (inactive) | -4.62% (inactive) |
| CN[C@@H](C)C(=O)N[C@H](C(=O)N1CCC[C@H]1C(=O)N[C@H]1c2ccccc2C[C@H]1OCC#CC#CCO[C@@H]1Cc2ccccc2[C@@H]1NC(=O)[C@@H]1CCCN1C(=O)[C@@H](NC(=O)[C@H](C)NC)C1CCCCC1)C1CCCCC1 | 0.65% (inactive) | 4.06% (inactive) | 1.35% (inactive) | -6.56% (inactive) | -3.86% (inactive) |
| CCCN(C/C=C/I)[C@H]1CCc2ccc(O)cc2C1 [7-hydroxy-PIPAT] | -0.76% (inactive) | 0.14% (inactive) | -1.03% (inactive) | -0.19% (inactive) | -1.39% (inactive) |
| Clc1ccc(C(Cn2ccnc2)OCc2csc3c(Cl)cccc23)c(Cl)c1 (stereo not given) [sertaconazole] | 0.24% (inactive) | 1.06% (inactive) | -0.32% (inactive) | 1.68% (inactive) | -2.97% (inactive) |
| CNC(=O)c1ccccc1Nc1cc(Nc2ccc(N3CCOCC3)cc2OC)ncc1C(F)(F)F | 0.1% (inactive) | -1.1% (inactive) | -2.99% (inactive) | -4.38% (inactive) | -3.64% (inactive) |
| O=C(O)c1cc2cccc([N+](=O)[O-])c2[nH]1 | -1.29% (inactive) | 0.14% (inactive) | -0.8% (inactive) | 0.27% (inactive) | 1.27% (inactive) |
| CC(=O)OCC(=O)[C@@]1(O)CC[C@H]2[C@@H]3CCC4=CC(=O)C=C[C@]4(C)[C@@]3(F)[C@@H](O)C[C@@]21C [isoflupredone-acetate] | 2.83% (inactive) | 2.61% (inactive) | 0.09% (inactive) | 1.17% (inactive) | 1.02% (inactive) |
| CCn1c2ccccc2c2cc(CNC)ccc21 | 4.22% (inactive) | 4.54% (inactive) | -0.29% (inactive) | -0.75% (inactive) | -3.22% (inactive) |
| CC(=O)Oc1ccccc1C(=O)Oc1ccccc1C(=O)O [acetylsalicylsalicylic-acid] | -1.51% (inactive) | 0.51% (inactive) | 2.44% (inactive) | -0.27% (inactive) | 1.17% (inactive) |
| FC(F)c1nc2ccccc2n1-c1nc(N2CCOCC2)nc(N2CCOCC2)n1 | -2.17% (inactive) | -0.7% (inactive) | 0.03% (inactive) | -2.96% (inactive) | -6.67% (inactive) |
| CCOC(=O)[C@H](CCc1ccccc1)N[C@@H](C)C(=O)N(CC(=O)O)C1Cc2ccccc2C1 [delapril] | -1.82% (inactive) | 0.71% (inactive) | 2.57% (inactive) | 2.28% (inactive) | -1.55% (inactive) |
| O=C(O)c1cc(-c2ccc(F)cc2F)ccc1O [diflunisal] | 1.75% (inactive) | -3.3% (inactive) | 2.12% (inactive) | 1.36% (inactive) | 0.19% (inactive) |
| CCS(=O)(=O)N(C)[C@H]1c2cc(C#N)ccc2OC(C)(C)[C@@H]1O [chromanol-293B-(-)-[3R,4S]] | 0.15% (inactive) | -2.19% (inactive) | 0.8% (inactive) | 1.12% (inactive) | -1.64% (inactive) |
| Nc1ncn([C@@H]2O[C@H](CO)[C@@H](O)[C@H]2O)c(=O)n1 [azacitidine] | -3.6% (inactive) | 0.66% (inactive) | 0.98% (inactive) | -0.22% (inactive) | 0.95% (inactive) |
